# In all, about 5,700 compounds went through this assay and about 85 (1%) were called active. Rule as the data show it: active = p53-positive nuclei above about 36% (passing the limit was not always enough); inactive = the rest. Many of the other results were omitted from the sample, so actives are more common in it than they were.
# What was measured:
# [1] = p53 stabilisation in HPV-positive human cells, imaging, p53-positive nuclei imaging, 24 h, 48 h (AID 1508601); settings: 24/48 h
# [2] = target: Cellular tumor antigen p53 (Homo sapiens) (UniProt P04637); test: as above; settings: 24/48 h, stronger effect = higher value
# Cellular tumor antigen p53 (Homo sapiens), sequence (P04637 whole entry, looked up): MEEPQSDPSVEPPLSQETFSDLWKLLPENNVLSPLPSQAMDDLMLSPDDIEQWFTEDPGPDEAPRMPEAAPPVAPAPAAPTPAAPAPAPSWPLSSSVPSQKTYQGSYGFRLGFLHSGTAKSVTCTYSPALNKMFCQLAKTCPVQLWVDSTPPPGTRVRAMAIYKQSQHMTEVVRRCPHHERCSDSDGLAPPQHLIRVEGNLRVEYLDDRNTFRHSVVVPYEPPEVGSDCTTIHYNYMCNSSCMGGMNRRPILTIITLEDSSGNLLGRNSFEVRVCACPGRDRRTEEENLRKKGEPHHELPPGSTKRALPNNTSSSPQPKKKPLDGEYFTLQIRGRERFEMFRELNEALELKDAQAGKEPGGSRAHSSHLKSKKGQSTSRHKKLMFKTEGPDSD
# [3] = measured here: cell number at 24 h, Library stock concentration: 3.33 mM
# [4] = measured here: cell number at 48 h, Library stock concentration: 3.33 mM
# [5] = Library stock concentration: 3.33 mM
# [6] = measured here: p53 positive nuclei at 24 h, Library stock concentration: 3.33 mM
# [7] = measured here: cell number at 24 h, Library stock concentration: 80 uM
# [8] = measured here: cell number at 24 h, Library stock concentration: 400 uM
# [9] = measured here: cell number at 24 h, Library stock concentration: 2 mM
# [10] = measured here: cell number at 24 h, Library stock concentration: 10 mM
# [11] = measured here: cell number at 48 h, Library stock concentration: 80 uM
# [12] = measured here: cell number at 48 h, Library stock concentration: 400 uM
# [13] = measured here: cell number at 48 h, Library stock concentration: 2 mM
# [14] = measured here: cell number at 48 h, Library stock concentration: 10 mM
# [15] = Library stock concentration: 80 uM
# [16] = Library stock concentration: 400 uM
# [17] = Library stock concentration: 2 mM
# [18] = Library stock concentration: 10 mM
# [19] = measured here: p53 positive nuclei at 24 h, Library stock concentration: 80 uM
# [20] = measured here: p53 positive nuclei at 24 h, Library stock concentration: 400 uM
# [21] = measured here: p53 positive nuclei at 24 h, Library stock concentration: 2 mM
# [22] = measured here: p53 positive nuclei at 24 h, Library stock concentration: 10 mM
smiles,measurement,setting,value
Cc1cn(C2OC(CO)C(O)C2F)c(=O)[nH]c1=O (stereo not drawn),"nuclei count, normalised",[1]; [3],108%
same,"nuclei count, normalised",[1]; [4],103%
same,"p53-positive nuclei, normalised",[2]; [5],-0.314% (inactive)
same,"p53-positive nuclei, normalised",[2]; [6],-0.356%
COC(=O)N1C(=O)[C@](c2ccccc2)(C2CCCC2)N1C(=O)OC,"nuclei count, normalised",[1]; [7],90.3%
same,"nuclei count, normalised",[1]; [8],87.6%
same,"nuclei count, normalised",[1]; [9],93.9%
same,"nuclei count, normalised",[1]; [10],90.1%
same,"nuclei count, normalised",[1]; [11],91.7%
same,"nuclei count, normalised",[1]; [12],93.5%
same,"nuclei count, normalised",[1]; [13],99.5%
same,"nuclei count, normalised",[1]; [14],96.9%
same,"p53-positive nuclei, normalised",[2]; [15],-0.0853% (inactive)
same,"p53-positive nuclei, normalised",[2]; [16],-0.162% (inactive)
same,"p53-positive nuclei, normalised",[2]; [17],0.00515% (inactive)
same,"p53-positive nuclei, normalised",[2]; [18],0.0597% (inactive)
same,"p53-positive nuclei, normalised",[2]; [19],-0.136%
same,"p53-positive nuclei, normalised",[2]; [20],-0.136%
same,"p53-positive nuclei, normalised",[2]; [21],0.165%
same,"p53-positive nuclei, normalised",[2]; [22],0.0248%
Cc1cc(C)c(/C=C2\C(=O)Nc3ccccc32)[nH]1,"nuclei count, normalised","[1]; measured here: cell number at 24 h, concentration not given here",96.2%
same,"nuclei count, normalised","[1]; measured here: cell number at 48 h, concentration not given here",102%
same,"p53-positive nuclei, normalised",[2]; concentration not given here,0.0559% (inactive)
same,"p53-positive nuclei, normalised","[2]; measured here: p53 positive nuclei at 24 h, concentration not given here",0.0506%
Cc1cc(C)c(C=C2C(=O)Nc3ccccc32)[nH]1,"nuclei count, normalised",[1]; [3],116%
same,"nuclei count, normalised",[1]; [4],119%
same,"p53-positive nuclei, normalised",[2]; [5],-0.0521% (inactive)
same,"p53-positive nuclei, normalised",[2]; [6],-0.278%
COc1cc(=C2C=c3ccccc3=N2)[nH]c1=Cc1[nH]c(C)cc1C,"nuclei count, normalised",[1]; [7],104%
same,"nuclei count, normalised",[1]; [8],82.2%
same,"nuclei count, normalised",[1]; [9],74.9%
same,"nuclei count, normalised",[1]; [3],71.2%
same,"nuclei count, normalised",[1]; [10],65.9%
same,"nuclei count, normalised",[1]; [11],101%
same,"nuclei count, normalised",[1]; [12],75.4%
same,"nuclei count, normalised",[1]; [13],60.3%
same,"nuclei count, normalised",[1]; [4],61.8%
same,"nuclei count, normalised",[1]; [14],52.6%
same,"p53-positive nuclei, normalised",[2]; [15],0.397% (inactive)
same,"p53-positive nuclei, normalised",[2]; [16],74% (active)
same,"p53-positive nuclei, normalised",[2]; [17],142% (active)
same,"p53-positive nuclei, normalised",[2]; [5],137% (active)
same,"p53-positive nuclei, normalised",[2]; [18],105% (active)
same,"p53-positive nuclei, normalised",[2]; [19],0.165%
same,"p53-positive nuclei, normalised",[2]; [20],72.4%
same,"p53-positive nuclei, normalised",[2]; [21],167%
same,"p53-positive nuclei, normalised",[2]; [6],159%
same,"p53-positive nuclei, normalised",[2]; [22],137%
Nc1ccn(C2C=C(CO)C(O)C2O)c(=O)n1 (stereo not drawn),"nuclei count, normalised","[1]; measured here: cell number at 24 h, Library stock concentration: 500 nM",108%
same,"nuclei count, normalised","[1]; measured here: cell number at 24 h, Library stock concentration: 1.5 uM",117%
same,"nuclei count, normalised","[1]; measured here: cell number at 24 h, Library stock concentration: 4.6 uM",110%
same,"nuclei count, normalised","[1]; measured here: cell number at 24 h, Library stock concentration: 13.7 uM",119%
same,"nuclei count, normalised","[1]; measured here: cell number at 24 h, Library stock concentration: 41 uM",115%
same,"nuclei count, normalised","[1]; measured here: cell number at 24 h, Library stock concentration: 123 uM",83.8%
same,"nuclei count, normalised","[1]; measured here: cell number at 24 h, Library stock concentration: 370 uM",70%
same,"nuclei count, normalised","[1]; measured here: cell number at 24 h, Library stock concentration: 1.111 mM",73.4%
same,"nuclei count, normalised","[1]; measured here: cell number at 24 h, Library stock concentration: 3.333 mM",65.6%
same,"nuclei count, normalised",[1]; [10],65.3%
same,"nuclei count, normalised","[1]; measured here: cell number at 48 h, Library stock concentration: 500 nM",109%
same,"nuclei count, normalised","[1]; measured here: cell number at 48 h, Library stock concentration: 1.5 uM",111%
same,"nuclei count, normalised","[1]; measured here: cell number at 48 h, Library stock concentration: 4.6 uM",111%
same,"nuclei count, normalised","[1]; measured here: cell number at 48 h, Library stock concentration: 13.7 uM",117%
same,"nuclei count, normalised","[1]; measured here: cell number at 48 h, Library stock concentration: 41 uM",105%
same,"nuclei count, normalised","[1]; measured here: cell number at 48 h, Library stock concentration: 123 uM",67.3%
same,"nuclei count, normalised","[1]; measured here: cell number at 48 h, Library stock concentration: 370 uM",54.3%
same,"nuclei count, normalised","[1]; measured here: cell number at 48 h, Library stock concentration: 1.111 mM",57.7%
same,"nuclei count, normalised","[1]; measured here: cell number at 48 h, Library stock concentration: 3.333 mM",52.7%
same,"nuclei count, normalised",[1]; [14],52%
same,"p53-positive nuclei, normalised",[2]; Library stock concentration: 500 nM,-0.14% (inactive)
same,"p53-positive nuclei, normalised",[2]; Library stock concentration: 1.5 uM,-0.145% (inactive)
same,"p53-positive nuclei, normalised",[2]; Library stock concentration: 4.6 uM,0.0813% (inactive)
same,"p53-positive nuclei, normalised",[2]; Library stock concentration: 13.7 uM,-0.00208% (inactive)
same,"p53-positive nuclei, normalised",[2]; Library stock concentration: 41 uM,-0.138% (inactive)
same,"p53-positive nuclei, normalised",[2]; Library stock concentration: 123 uM,0.289% (inactive)
same,"p53-positive nuclei, normalised",[2]; Library stock concentration: 370 uM,-0.0266% (inactive)
same,"p53-positive nuclei, normalised",[2]; Library stock concentration: 1.111 mM,0.668% (inactive)
same,"p53-positive nuclei, normalised",[2]; Library stock concentration: 3.333 mM,0.138% (inactive)
same,"p53-positive nuclei, normalised",[2]; [18],0.496% (inactive)
same,"p53-positive nuclei, normalised","[2]; measured here: p53 positive nuclei at 24 h, Library stock concentration: 500 nM",0.0935%
same,"p53-positive nuclei, normalised","[2]; measured here: p53 positive nuclei at 24 h, Library stock concentration: 1.5 uM",-0.093%
same,"p53-positive nuclei, normalised","[2]; measured here: p53 positive nuclei at 24 h, Library stock concentration: 4.6 uM",-0.13%
same,"p53-positive nuclei, normalised","[2]; measured here: p53 positive nuclei at 24 h, Library stock concentration: 13.7 uM",0.115%
same,"p53-positive nuclei, normalised","[2]; measured here: p53 positive nuclei at 24 h, Library stock concentration: 41 uM",-0.0784%
same,"p53-positive nuclei, normalised","[2]; measured here: p53 positive nuclei at 24 h, Library stock concentration: 123 uM",0.089%
same,"p53-positive nuclei, normalised","[2]; measured here: p53 positive nuclei at 24 h, Library stock concentration: 370 uM",0.146%
same,"p53-positive nuclei, normalised","[2]; measured here: p53 positive nuclei at 24 h, Library stock concentration: 1.111 mM",0.68%
same,"p53-positive nuclei, normalised","[2]; measured here: p53 positive nuclei at 24 h, Library stock concentration: 3.333 mM",0.184%
same,"p53-positive nuclei, normalised",[2]; [22],0.519%

# Source: PubChem BioAssay AID1508601 (ICCB-Longwood Screening Facility, Harvard Medical School, 2020)
